Data as given in the supplement of paper PMC11577813, “Eurasian spruce bark beetle detects lanierone using a highly expressed specialist odorant receptor, present in several functional sensillum types” (BMC Biology, 2024).
± gives the standard deviation of the averaged measurements.

Test system: ipsdienol A-neuron OSN class
Assay: net action potential response of A-neuron (blank-subtracted) (spikes/s (Hz)); higher = stronger excitation
Details: 10 µg on filter paper; neuron: A neuron (large spike amplitude)
Protocol: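 Single sensillum recordings from antennal olfactory sensilla of live adult Ips typographus. Each compound was 10 µg in paraffin oil on filter paper, delivered as a 0.5 s puff. Net response = spikes in the first 0.5 s of response minus the 0.5 s pre-stimulus count, doubled to give Hz, with blank response subtracted. Values are for the large-spike A-neuron class of each of seven sensillum types that co-house the lanierone B-neuron; N = 1-4 sensilla, averaged.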

SMILES | net action potential response
CC[C@H]1O[C@]2(C)CCC[C@H]1O2 (racemic) [(±)-exo-Brevicomin] | -2.67 ± 5
C=CC(=C)C[C@@H](O)CC(C)C (racemic) [(±)-Ipsenol] | 19.3 ± 15
CC(C)[C@@]12CC[C@@](C)(O)[C@@H]1C2 [(+)-trans-4-Thujanol] | -4 ± 4
C[C@]12CCC[C@](C)(OC1)O2 (racemic) [(±)-Frontalin] | 2 ± 3.5
COc1ccc(C)cc1OC [3,4-Dimethoxytoluene] | 0.667 ± 1.1
CCc1ccc(O)c(OC)c1 [4-Ethylguaiacol] | 0 ± 8
c1ccc2c(c1)CCO2 [2,3-Dihydrobenzofuran] | 4 ± 7.2
CCCCCC=O [Hexanal] | 0.667 ± 2.3
C=C1[C@@H]2CC[C@@H](C2)C1(C)C (racemic) [(±)-Camphene] | 0 ± 2
C=CC(C)(C)O [2-Methyl-3-buten-2-ol] | 0 ± 4
C=C1CCC2(C(C)C)CC12 (racemic) [(±)-Sabinene] | 3.33 ± 2.3
COc1ccc(C)cc1 [4-Methyl anisole] | 4 ± 2
CC1(C)C2CC=C(CO)C1C2 (racemic) [(±)-Myrtenol] | 0.667 ± 3.1
CC(=O)CC/C=C(\C)CCC=C(C)C [Geranylacetone] | 2.67 ± 4.6
CCC/C=C\CO | 0.667 ± 3.1
CCC(C)CO (racemic) [(±)-2-Methyl-1-butanol] | 3.33 ± 1.1
Cc1ccc(C(C)C)cc1 [p-Cymene] | 2 ± 3.5
C=C1CCC2CC1C2(C)C (stereo not drawn) [(-)-β-Pinene] | 2.67 ± 1.1
CC/C=C\CCO | 0 ± 2
CCCCCCO [1-Hexanol] | -5.33 ± 5.8

SMILES | net action potential response
CC12CCC(CC1=O)C2(C)C (racemic) [(±)-Camphor] | -0.667 ± 5
CC1=CCC2CC1C2(C)C (stereo not drawn) [(+)-α-Pinene] | 2.67 ± 1.1
CC12CCC(CC1)C(C)(C)O2 [1,8-Cineole] | 0 ± 5.3
C=Cc1ccc(OC)cc1 [4-Vinyl anisole] | 2 ± 6
CC(C)=CCC/C(C)=C/C=O [Citral (E/Z mix)] | 1.33 ± 1.1
CCC1CCC2(CCCO2)O1 (racemic) [(±)-Chalcogran] | 1.33 ± 2.3
CC(=O)OCc1ccccc1 [Benzyl acetate] | -0.667 ± 5
C=C(C)C1CC=C(C)C(=O)C1 (racemic) [(±)-Carvone] | 0 ± 3.5
C=CCc1ccc(OC)c(OC)c1 [Eugenol methyl ether] | 1.33 ± 1.1
C=CC(=C)CC(O)C=C(C)C (racemic) [(±)-Ipsdienol] | 116 ± 12
CC1=C[C@@H](O)[C@H]2C[C@@H]1C2(C)C [(-)-trans-Verbenol] | 0.667 ± 3.1
C=Cc1ccccc1 [Styrene] | 0 ± 2
CC(C)CCO [3-Methyl-1-butanol] | 0.667 ± 4.2
CC1=CCC2CC1C2(C)C (stereo not drawn) [(-)-α-Pinene] | 1.33 ± 2.3
C[C@H]1C(=O)C[C@H]2C[C@@H]1C2(C)C [(-)-Pinocamphone] | -2.67 ± 1.1
CC1=CC(=O)[C@@H]2C[C@H]1C2(C)C [(-)-Verbenone] | 2 ± 2
C[C@@H]1C(=O)C[C@H]2C[C@@H]1C2(C)C [(+)-Isopinocamphone] | 0 ± 5.3
CC1=CCC2C(C1)C2(C)C (single isomer, unassigned; (+)) [(+)-3-Carene] | 2.67 ± 5.8
C=CC(=C)CCC=C(C)C [Myrcene] | -2 ± 3.5
CC(=O)OCCC(C)C [3-Methylbutyl acetate] | 0 ± 6.9
